Inconclusive results are not listed. Activity calls are given as the source filed them. Rule for the calls: active = hit-call score of the fitted dose curve at least 0.9, where 1 is the maximum; inconclusive = response in the unintended direction; inactive = score below 0.9.
system: Thyroperoxidase (TPO), gene 54314; assay: CCTE_Simmons_AUR_rTPO: CCTE's Amplex UltraRed Assay for Thyroperoxidase (TPO) Inhibition, Simmons Lab (AID 2283662);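 for AC50: potency for loss of signal meaning inhibition of peroxidase activity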
Summary of the method: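 Cell-free peroxidase activity assay using rat thyroid gland microsomes with excess H2O2 (300 uM) and 25 uM Amplex UltraRed. Compounds tested from 5 nM to 87.5 uM; fluorescence measured after 30 min at 37C, analysed relative to DMSO baseline.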

SMILES	outcome	AC50
COc1cc([N+](=O)[O-])ccc1N	inactive	–
C[C@]12CC[C@@H]3c4ccc(O)cc4CC[C@H]3[C@@H]1C[C@@H](O)[C@@H]2O	–	11.9 µM (active)
NC(=NCCCCCCN=C(N)/N=C(\N)Nc1ccc(Cl)cc1)/N=C(\N)Nc1ccc(Cl)cc1	inactive	–
CCc1cccc(CC)c1N(COC)C(=O)CS(=O)(=O)O	inactive	–
Cc1cc(C(=C2C=CC(=Nc3ccc(S(=O)(=O)O)cc3)C=C2)c2ccc(Nc3ccc(S(=O)(=O)O)cc3)cc2)cc(S(=O)(=O)O)c1N	–	29.4 µM (active)

system: not listed separately; assay: CCTE_Simmons_CellTiterGLO_HEK293T: Viability Assessment in CCTE's Assays for Thyroperoxidase (TPO) Inhibition, Simmons Lab (AID 2283665);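 for AC50: cells exposed to compound for 24 h before readout; actives reduce ATP signal below DMSO vehicle meaning cytotoxicity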
Summary of the method: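 Luciferase-coupled ATP content after 24 h exposure gives viability; 8-point series from 5 nM to 87.5 uM final in 0.5% DMSO. Human HEK293T cells, 1% FBS medium, three biological replicates, dichlone positive control.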

SMILES	AC50	outcome
COc1cc([N+](=O)[O-])ccc1N	19.1 µM (active)	–
C[C@]12CC[C@@H]3c4ccc(O)cc4CC[C@H]3[C@@H]1C[C@@H](O)[C@@H]2O	–	inactive
NC(=NCCCCCCN=C(N)/N=C(\N)Nc1ccc(Cl)cc1)/N=C(\N)Nc1ccc(Cl)cc1	7.96 µM (active)	–
CCc1cccc(CC)c1N(COC)C(=O)CS(=O)(=O)O	–	inactive
Cc1cc(C(=C2C=CC(=Nc3ccc(S(=O)(=O)O)cc3)C=C2)c2ccc(Nc3ccc(S(=O)(=O)O)cc3)cc2)cc(S(=O)(=O)O)c1N	–	inactive
